The record followed here is PubChem BioAssay.

For part of these data: Results with a measured potency or affinity are listed apart. Activity calls are given as the source filed them.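 How the source made its calls, unless noted: active means compound raising the membrane signal above positive-control mean plus 3 SD in both repeats, and a primary screen hit; inactive means the rest.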

The subject of experiment [1] is TRPC4 beta (transient receptor potential cation channel C4), mouse. Briefly: activators of mouse TRPC4 channel, confirmation, cell-based, Fluo4 calcium, HEK293 TRPC4beta/mu-opioid, duplicates, 10 µM (AID 2426;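 active means fluorescence ratio normalized to control raised more than 50% in primary screen plus both repeat runs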;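 on activation: percent rise of integrated ratio over buffer wells lacking compound which define 0%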). Conditions: Fluo4 calcium fluorescence, at 10 µM; hits give high values.
The test system of experiment [2] is transient receptor potential cation channel C4 beta (TRPC4), mouse. Put plainly: activators of mouse TRPC4 channel, confirmation, cell-based, second round, Fluo4, HEK293 TRPC4beta/mu-opioid, 1 µM (AID 2461;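 active means primary screen active and over 50% activation in each of two duplicate runs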;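 on activation: 0% = wells without test compound as baseline of integrated fluorescence ratio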). Particulars: Fluo4 calcium fluorescence, at 1 µM; hits give high values.
Experiment [3] concerns TRPC4 (transient receptor potential cation channel C4 beta), mouse. Briefly: positive allosteric modulators of mouse TRPC4, confirmation, cell-based, second round, Fluo-4, HEK293 TRPC4beta/mu-opioid, 1 µM (AID 2554;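 active means primary screen hit whose fluorescence ratio, in both repeats, exceeds the weak agonist control mean by 3 SD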). Conditions: DAMGO EC20, Fluo-4 calcium flux, at 1 µM; hits give high values. On the technique in general: Calcium assays in cells follow changes in intracellular calcium, usually with a dye or a luminescent sensor.

Experiment [4] concerns TRPC4 beta (transient receptor potential cation channel C4), mouse. Put plainly: positive allosteric modulators of mouse TRPC4, confirmation, cell-based, Fluo-4, HEK293 TRPC4beta/mu-opioid (AID 2555;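 active means primary screen hit whose calcium fluorescence ratio, in both repeats, exceeds the weak agonist control mean by 3 SD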). Particulars: DAMGO EC20, Fluo-4 calcium flux, at 10 µM; hits give high values.
Experiment [5] deals with Short transient receptor potential channel 4 (Mus musculus) (UniProt Q9QUQ5). Put plainly: inhibitors of mouse TRPC4 channel, confirmation, cell-based, Fluo4, HEK293 TRPC4beta/mu-opioid (AID 2636;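 active means calcium signal cut by more than 3 SD below the full-agonist control yet still positive, in both repeats and the earlier primary screen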). Conditions: DAMGO, Fluo4 calcium flux, at 10 µM; hits give high values.
For experiment [6] the target is unchanged. Briefly: inhibitors of mouse TRPC4 channel, confirmation, cell-based, second round, Fluo4, HEK293 TRPC4beta/mu-opioid, 1 µM (AID 2637;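 active means calcium signal ratio cut to more than 3 SD under the fully stimulated control mean yet still positive, in both repeats and the primary screen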). Particulars: Fluo4 calcium flux, DAMGO, at 1 µM; hits give high values.
For experiment [7] the target is unchanged. Briefly: TRPC4 positive allosteric modulators, dose response, cell-based, HEK293 TRPC4/mu-opioid, Fluo-4 calcium, EC20 DAMGO (AID 434941;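 active means earlier screen potentiator hit that boosts the TRPC4 ion channel at some dose, with a dose response; inactive means no potentiation, no dose response, or not a prior hit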;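 further: calcium entry triggered by an EC20 dose of DAMGO at the co-expressed mu-opioid receptor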).
For experiment [8] the target is unchanged. Put plainly: mouse TRPC4 channel inhibitors, dose response, cell-based, HEK293 TRPC4/mu-opioid, Fluo-4 calcium (AID 434942;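 active means primary screen inhibitor hit that blocks the TRPC4 channel at some tested dose, yielding a dose curve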).
In experiment [9] the target is Short transient receptor potential channel 6 (Mus musculus) (UniProt Q61143). Briefly: inhibition of mouse TRPC6 channel, confirmation, selectivity assay for TRPC4 inhibitor project, cell-based, HEK293, membrane potential dye, duplicate (AID 434948;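 active means active in primary screen and both duplicates, each dropping signal beyond three positive-control SD with fluorescence still positive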). Conditions: HEK293 TRPC6, membrane potential dye fluorescence, at 10 µM, stimulated with maximal-effect acetylcholine; hits give high values.

The target is the same in experiment [10]. Put plainly: activation of mouse TRPC6 channel, confirmation, selectivity assay for TRPC4 activator project, cell-based, HEK293, membrane potential dye, duplicate (AID 434950;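 active means membrane potential signal rise above negative control mean plus 3 SD in both duplicates, also active in the earlier TRPC4 screen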;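 on activation: 0% = buffer only wells and 100% = acetylcholine maximal-effect wells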). Particulars: HEK293 TRPC6, membrane potential fluorescence, at 10 µM; hits give high values.
Experiment [11] has the same target. Put plainly: TRPC6 potentiation by TRPC4 potentiator hits, confirmation, selectivity assay for TRPC4 potentiator project, HEK293 cells, membrane potential dye, duplicate (AID 434952). Conditions: HEK293 TRPC6, membrane potential dye fluorescence, at 10 µM, maximal acetylcholine added after compound; hits give high values.
The target in experiment [12] is Short transient receptor potential channel 4 (Mus musculus) (UniProt Q9QUQ5). Briefly: calcium flux activators in TRPC4/5HT1a cells, counter-screen for TRPC4 activator project, cell-based, second counter screen, HEK293 TRPC4/5HT1a, Fluo-4 (AID 434977;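 active means calcium signal rise above buffer-control mean plus 5 SD in both duplicates, and also a hit in the primary screen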;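 on activation: plate controls were assay buffer for no effect and maximal serotonin response for full effect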). Conditions: Fluo-4 calcium flux, at 10 µM; hits give high values.
Experiment [13] in a line: calcium flux inhibitors in TRPC4/5HT1a cells, confirmation, counter-screen for TRPC4 inhibitor project, cell-based, second counter screen, HEK293 TRPC4/5HT1a, Fluo-4 (AID 434978;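 active means primary screen active whose calcium signal fell more than 3 SD beyond the full-serotonin control mean in both duplicate plates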;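 further: serotonin given first at submaximal then at maximal dose after compound preincubation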). Particulars: Fluo-4 calcium flux, at 10 µM, serotonin added to trigger calcium flux; hits give high values.
The test system of experiment [14] is TRPC4 (mouse), co-expressed with 5HT1a in HEK293. Briefly: calcium flux potentiators in TRPC4/5HT1a cells, confirmation, counter-screen for TRPC4 potentiator project, cell-based, second counter screen, HEK293 TRPC4/5HT1a, Fluo-4 (AID 434979;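 active means signal rise over 3 SD above mean of control wells given weak agonist, in both repeats and first screen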). Particulars: Fluo-4 calcium flux, at 10 µM, serotonin added at its EC20 dose; hits give high values.
The nature of experiment [15]: calcium flux activation in mu-opioid HEK293 cells, confirmation, counter-screen for TRPC4 activator project, cell-based, HEK293 mu-opioid receptor line (AID 449723;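 active means hit in primary screen, with calcium signal over 5 SD above buffer well mean in both duplicates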;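 further: counter screen cells carry the mu-opioid receptor alone and lack TRPC4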). Conditions: Fluo-4 calcium fluorescence, at 10 µM; hits give high values.
A short description of experiment [16]: calcium flux enhancement in mu-opioid HEK293 cells, confirmation, counter-screen for TRPC4 allosteric potentiator project, cell-based, HEK293 mu-opioid receptor line (AID 449724;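 active means calcium signal rise more than 3 SD above the low-dose agonist control mean, in both duplicate plates and the primary screen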;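 further: HEK293 cells carrying mu-opioid receptor only with no TRPC4 channel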). Conditions: Fluo-4 calcium flux, at 10 µM, compound added before EC20 DAMGO stimulus; hits give high values.

Short transient receptor potential channel 4 (Mus musculus), sequence (Q9QUQ5 whole entry, looked up): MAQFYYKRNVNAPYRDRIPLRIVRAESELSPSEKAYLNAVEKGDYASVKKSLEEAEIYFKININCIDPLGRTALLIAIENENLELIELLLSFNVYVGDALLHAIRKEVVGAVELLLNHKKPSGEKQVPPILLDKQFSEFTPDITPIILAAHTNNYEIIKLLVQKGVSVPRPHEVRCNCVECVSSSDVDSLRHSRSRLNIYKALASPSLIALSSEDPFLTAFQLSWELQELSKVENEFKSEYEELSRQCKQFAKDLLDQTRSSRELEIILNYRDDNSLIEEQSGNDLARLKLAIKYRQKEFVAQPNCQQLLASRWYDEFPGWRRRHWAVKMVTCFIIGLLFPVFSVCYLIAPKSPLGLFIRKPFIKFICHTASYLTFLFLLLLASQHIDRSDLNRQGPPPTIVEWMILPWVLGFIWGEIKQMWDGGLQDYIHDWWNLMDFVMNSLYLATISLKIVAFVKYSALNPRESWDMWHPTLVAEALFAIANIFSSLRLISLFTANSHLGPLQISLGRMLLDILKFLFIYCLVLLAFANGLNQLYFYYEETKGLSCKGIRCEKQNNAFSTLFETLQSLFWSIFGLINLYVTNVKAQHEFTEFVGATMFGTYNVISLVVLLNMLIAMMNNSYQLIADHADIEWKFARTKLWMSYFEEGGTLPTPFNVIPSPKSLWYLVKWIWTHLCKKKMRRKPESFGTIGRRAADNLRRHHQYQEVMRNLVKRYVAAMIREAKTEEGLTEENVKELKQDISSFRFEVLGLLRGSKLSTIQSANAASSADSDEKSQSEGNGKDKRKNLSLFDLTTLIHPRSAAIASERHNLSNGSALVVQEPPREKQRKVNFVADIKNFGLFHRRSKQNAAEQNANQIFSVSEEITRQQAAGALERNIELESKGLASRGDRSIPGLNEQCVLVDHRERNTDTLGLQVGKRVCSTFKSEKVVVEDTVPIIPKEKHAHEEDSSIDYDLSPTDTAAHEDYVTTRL
Short transient receptor potential channel 6 (Mus musculus), sequence (Q61143 whole entry, looked up): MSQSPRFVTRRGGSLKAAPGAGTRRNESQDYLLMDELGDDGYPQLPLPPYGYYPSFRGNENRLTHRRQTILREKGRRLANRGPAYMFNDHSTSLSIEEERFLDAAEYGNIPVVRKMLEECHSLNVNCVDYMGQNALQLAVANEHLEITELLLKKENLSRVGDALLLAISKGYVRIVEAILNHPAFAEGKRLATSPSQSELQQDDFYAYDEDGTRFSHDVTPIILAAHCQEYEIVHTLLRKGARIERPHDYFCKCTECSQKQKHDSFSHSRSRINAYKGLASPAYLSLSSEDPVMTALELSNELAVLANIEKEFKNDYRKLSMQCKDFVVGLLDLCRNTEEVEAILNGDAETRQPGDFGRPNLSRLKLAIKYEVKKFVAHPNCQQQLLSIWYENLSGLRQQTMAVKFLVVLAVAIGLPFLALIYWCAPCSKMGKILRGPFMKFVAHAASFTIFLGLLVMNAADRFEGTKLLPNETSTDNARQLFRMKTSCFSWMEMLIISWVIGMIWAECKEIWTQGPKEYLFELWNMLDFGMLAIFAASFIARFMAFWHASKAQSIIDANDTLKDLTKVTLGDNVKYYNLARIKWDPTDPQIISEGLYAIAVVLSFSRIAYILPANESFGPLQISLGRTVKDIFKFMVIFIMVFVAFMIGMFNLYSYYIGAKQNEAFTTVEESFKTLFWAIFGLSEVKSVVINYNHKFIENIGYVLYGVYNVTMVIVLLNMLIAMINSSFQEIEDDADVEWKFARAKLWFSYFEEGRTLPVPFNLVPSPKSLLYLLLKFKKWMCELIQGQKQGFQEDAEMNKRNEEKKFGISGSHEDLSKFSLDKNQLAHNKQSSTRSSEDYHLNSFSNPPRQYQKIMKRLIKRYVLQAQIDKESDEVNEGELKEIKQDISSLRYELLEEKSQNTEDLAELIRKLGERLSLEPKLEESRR

As for `COc1ccccc1N1CCN(C(c2cccs2)C(C)NC(=O)c2ccco2)CC1` (stereo not given), the activation was 73% (active) in experiment [1] and 32% (active) in [10]. Further, the result in experiment [2], in [3], in experiment [4], in [5], in experiment [6] and in experiment [7] was inactive. The outcome in experiment [8], in [9], in experiment [11], in experiment [12], in [13] and in experiment [14] was inactive. The outcome in experiment [15] and in [16] was inactive.

As to `CC1(C(=O)NC(=S)NNC(=O)c2ccncc2)CCCCC1`, the activation is 197% (active) in experiment [1] and 101% (active) in experiment [12]. The outcome in experiment [2], in experiment [3], in [4], in [5], in experiment [6] and in experiment [7] was inactive. Moreover, the result in [8], in [9], in experiment [10], in experiment [11], in experiment [13] and in experiment [14] was inactive. Further, the result in [15] and in experiment [16] was inactive.

Regarding `CCOc1ccc(CN2CCNC(=O)C2CC(=O)NCCc2ccccn2)cc1` (stereo not given), the activation was 145% (active) in experiment [1] and 49% (active) in experiment [12]. The outcome in experiment [2], in [3], in [4], in experiment [5], in [6] and in [7] was inactive. In addition, the outcome in experiment [8], in experiment [9], in experiment [10], in experiment [11], in experiment [13] and in [14] was inactive. Moreover, the outcome in experiment [15] and in [16] was inactive.

Regarding `CN1C2C=C(N(CCc3ccccc3)C(=O)c3ccc(Cl)cc3)CC1CC2` (stereo not given), the result in experiment [1], in experiment [2], in [3], in experiment [4], in [5] and in experiment [6] was inactive. Further, the result in experiment [7], in experiment [8], in [9], in experiment [11], in [12] and in [13] was inactive. Further, the outcome in experiment [14], in [15] and in experiment [16] was inactive. Further, in experiment [10], the activation is 50% (active).

For the compound `Cc1noc(C)c1S(=O)(=O)N1CCC(C(=O)NCCCN2CC(C)CC(C)C2)CC1` (stereo not given), the figures for the activation in [1], in experiment [2] and in experiment [12] were 99% (active), 75% (active) and 28.5% (active), respectively. Moreover, the outcome in experiment [3], in experiment [4], in experiment [5], in experiment [6], in experiment [7] and in [8] was inactive. In addition, the result in experiment [9], in experiment [10], in experiment [11], in experiment [13], in [14] and in [15] was inactive. Besides, the result in experiment [16] was inactive.

`Cc1ccccc1C(=O)NNC(=S)NC(=O)COc1ccccc1`: the activation in experiment [1] is 180% (active); in [12], 127% (active); in experiment [15], 43.2% (active). The outcome in experiment [2], in [3], in [4], in experiment [5], in experiment [6] and in experiment [7] was inactive. For the same compound, the result in experiment [8], in experiment [9], in experiment [10], in experiment [11], in [13] and in experiment [14] was inactive. In addition, the outcome in [16] was inactive.

With `CCOC(=O)c1ccc(NC(=O)NCCc2cnc[nH]2)cc1`, the activation in experiment [1] is 147% (active); in experiment [2] it was 136% (active); in [10], 38% (active); in experiment [12], 90.7% (active). Also, the result in [3], in [4], in experiment [5], in [6], in experiment [7] and in [8] was inactive. For the same compound, the compound was called inactive in experiment [9], in experiment [11], in experiment [13], in [14], in experiment [15] and in experiment [16].

For the compound `O=C1/C(=C\c2cc([N+](=O)[O-])ccc2O)SC(=S)N1Cc1ccc(Cl)cc1`, the activation is 147% (active) in experiment [1]; 529% (active) in [10]; 147% (active) in [12]; 158% (active) in experiment [15]; 5450% (active) in experiment [16]. Besides, the outcome in experiment [2], in [3], in [5], in [6], in [7] and in [8] was inactive. The call in experiment [9] and in experiment [13] was inactive. Also, the potentiation in [4] and in experiment [14] was 21% (active) in each case. The potentiation, percent of control in [11] is 192% (active).

Turning to `Cc1ccccc1NC(=S)NCC(c1cccnc1)N(C)C` (stereo not given), the activation in experiment [1] is 112% (active); in [2], 111% (active); in experiment [10] it was 32% (active). For the same compound, the result in experiment [3], in experiment [4], in experiment [5], in [6], in experiment [7] and in experiment [8] was inactive. For the same compound, the compound was classed as inactive in experiment [9], in experiment [11], in experiment [12], in experiment [13], in [14] and in experiment [15]. Besides, the outcome in experiment [16] was inactive.

Turning to `CCN1CCCC1CNS(=O)(=O)c1c(C)cc(C)cc1C` (stereo not given), the activation in [1] was 95% (active); in [10] it was 61.5% (active); in experiment [12] it was 20.3% (active). In addition, the outcome in [2], in experiment [3], in experiment [4], in experiment [5], in [6] and in experiment [7] was inactive. In addition, the result in [8], in experiment [9], in experiment [11], in [13], in experiment [14] and in experiment [15] was inactive. Besides, the result in [16] was inactive.

As to `COc1ccc2c(Cl)c(-c3nnc4n3CCCCC4)sc2c1`, the activation in [1] is 117% (active); in experiment [10] it was 52% (active). Moreover, the outcome in experiment [2], in experiment [3], in experiment [4], in experiment [5], in experiment [6] and in [7] was inactive. The outcome in experiment [8], in [9], in [11], in [12], in experiment [13] and in experiment [14] was inactive. The result in [15] and in experiment [16] was inactive.

Take `CC(C)(C)C(=O)/C=c1\s/c(=C\c2ccc(-c3ccc([N+](=O)[O-])cc3)o2)c(=O)n1CC(=O)NC(N)=O`: the activation in experiment [1] is 63% (active); in experiment [10] it was 534% (active); in experiment [12], 30% (active); in experiment [15] it was 68.5% (active); in experiment [16], 1220% (active). In addition, the result in experiment [2], in experiment [3], in experiment [5], in [6], in [7] and in experiment [8] was inactive. For the same compound, the compound was classed as inactive in experiment [9] and in experiment [13]. For the same compound, the potentiation is 36% (active) in [4] and 14% (active) in experiment [14]. Also, the potentiation, percent of control in experiment [11] was 436% (active).

As for `CCn1c(=O)c(C(=O)NNC(=O)c2ccccc2F)c(O)c2ccccc21`, the activation is 126% (active) in [1], 111% (active) in experiment [12] and 34% (active) in experiment [15]. The outcome in experiment [2], in experiment [3], in experiment [4], in [5], in experiment [6] and in experiment [7] was inactive. Further, the result in experiment [8], in experiment [9], in experiment [10], in [11], in experiment [13] and in [14] was inactive. The outcome in [16] was inactive.

As for `Cc1cc(CSC(=N)N)c(CSC(=N)N)cc1C`, the figures for the activation in experiment [1], in experiment [2] and in experiment [12] were 178% (active), 67% (active) and 46% (active), respectively. For the same compound, the result in experiment [3], in experiment [4], in experiment [5], in experiment [6], in [7] and in [8] was inactive. The compound was classed as inactive in experiment [9], in [10], in [11], in [13], in experiment [14] and in [15]. The result in experiment [16] was inactive.

On to `CN1CCN(c2ccc(NC(=O)c3ccc(-c4cccc([N+](=O)[O-])c4)o3)cc2)CC1`, for which the activation in experiment [1] is 87% (active). The outcome in [2], in experiment [3], in experiment [4], in experiment [5], in experiment [6] and in [7] was inactive. Moreover, the result in [8], in [9], in [10], in [11], in experiment [12] and in experiment [13] was inactive. The outcome in experiment [14], in experiment [15] and in [16] was inactive.
